# From PubChem BioAssay (EPA / NIEHS)
# Values joined by “and” are separate entries in the source; they are usually repeats but may differ in a detail not shown here. Identical values can stand only once. Records with an inconclusive call do not appear. Active and inactive are the calls of the source. How the source made its calls, unless noted: active means hit-call score of the fitted dose curve at least 0.9, where 1 is the maximum; inactive means score below 0.9.
# Legend:
# [1] = target: Estrogen receptor (Homo sapiens) (UniProt P03372); test: CCTE_Deisenroth_AIME_96WELL_LUC_Active: CCTE's 96-well Estrogen Receptor Transactivation Assay with AIME metabolic competence (ERTA luciferase; metabolism positive), Deisenroth Lab (AID 2284023; active means hit-call score of the fitted dose curve at least 0.9, where 1 is the maximum)
# Sequence of Estrogen receptor (Homo sapiens) (P03372 whole entry, looked up): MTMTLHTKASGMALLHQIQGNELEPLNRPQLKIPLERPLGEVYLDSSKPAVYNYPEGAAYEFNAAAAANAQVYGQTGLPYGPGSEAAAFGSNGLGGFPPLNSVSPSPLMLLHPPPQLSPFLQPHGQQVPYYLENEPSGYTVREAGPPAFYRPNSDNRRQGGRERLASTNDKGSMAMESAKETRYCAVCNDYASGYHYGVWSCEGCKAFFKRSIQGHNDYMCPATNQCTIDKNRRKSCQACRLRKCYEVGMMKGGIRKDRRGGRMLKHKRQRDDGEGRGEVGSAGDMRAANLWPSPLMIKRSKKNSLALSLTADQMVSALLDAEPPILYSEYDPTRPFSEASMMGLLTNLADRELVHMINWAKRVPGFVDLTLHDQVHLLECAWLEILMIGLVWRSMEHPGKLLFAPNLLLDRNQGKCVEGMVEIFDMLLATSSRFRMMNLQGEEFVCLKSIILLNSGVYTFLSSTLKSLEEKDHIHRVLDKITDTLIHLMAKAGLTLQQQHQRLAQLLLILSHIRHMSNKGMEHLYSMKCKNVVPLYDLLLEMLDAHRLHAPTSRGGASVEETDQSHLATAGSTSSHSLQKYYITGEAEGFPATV
# Summary of the method: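 Metabolism-positive mode: induced rat hepatic S9 in alginate microspheres conditions test solutions (0.002 - 200 uM, 10 points) for 2 hours. VM7Luc4E2 ER luciferase reporter cells then exposed 24 h; positive-direction fit against 17beta-estradiol, n=4 typical.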
# [2] = target: Estrogen receptor (Homo sapiens) (UniProt P03372); test: CCTE_Deisenroth_AIME_96WELL_LUC_Inactive: CCTE's 96-well Estrogen Receptor Transactivation Assay without AIME metabolic competence (ERTA luciferase; metabolism negative), Deisenroth Lab (AID 2284025; active means hit-call score of the fitted dose curve at least 0.9, where 1 is the maximum)
# Summary of the method: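 Metabolism-negative arm: chemicals (0.002–200 uM, 10 points) incubated 2 h with alginate-water microspheres, then medium moved onto VM7Luc4E2 cells for 24 h luciferase read-out. Positive direction vs 17beta-estradiol; n≥4 experiments.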
# [3] = CCTE_Shafer_MEA_acute_burst_duration_mean: CCTE's Neural Acute Assay for Mean Burst Duration, Shafer Lab (AID 2284014);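 further: hits are decreases in mean burst duration relative to DMSO controls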
# Summary of the method: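 Mean burst duration was compared between a 40 min baseline and a 40 min recording in the presence of compound (0.03-40 uM, 37 C), giving percent change per well. Cultures were rat cortical neurons at DIV 13 or 15; wells needed ≥10 active electrodes.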
# [4] = CCTE_Shafer_MEA_acute_per_burst_spike_number_mean: CCTE's Neural Acute Assay for Average Number of Spikes Per Burst, Shafer Lab (AID 2284015);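 further: hits are decreases in mean spikes per burst versus baseline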
# Summary of the method: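 Percent change in mean spikes per single-electrode burst is compared between a 40 min baseline and a 40 min recording with compound (0.03-40 uM). Cultures were rat cortical neurons on MEA plates at DIV 13 or 15, recorded at 37 C, with DMSO as the negative control.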
# [5] = CCTE_Shafer_MEA_acute_interburst_interval_mean: CCTE's Neural Acute Assay for Mean Interburst Interval, Shafer Lab (AID 2284016);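 further: percent change of mean interburst interval versus each well's own pre-dose baseline; curves fitted for decrease in interburst interval relative to DMSO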
# Summary of the method: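 Percent change in mean single-electrode interburst interval was calculated per well from 40 min recordings before and after compound (0.03-40 uM). Recordings were made at 37 C on rat cortical cultures at DIV 13 or 15, with spikes detected at 8x rms threshold.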
# [6] = CCTE_Shafer_MEA_acute_burst_percentage_std: CCTE's Neural Acute Assay for Standard Deviation of Burst Percentage, Shafer Lab (AID 2284018);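 further: fitted in the negative direction so actives lower burst percentage SD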
# Summary of the method: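 Value is percent change from baseline in the across-electrode SD of spikes-in-bursts percentage, wells with >/= 10 active electrodes. Acute 40-min exposure to 0.03-40 uM on DIV 13 or 15 rat cortical cultures, recorded at 37 C after 40-min baseline.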
# [7] = CCTE_Shafer_MEA_acute_per_network_burst_spike_number_mean: CCTE's Neural Acute Assay for Average Number of Spikes in a Network Burst, Shafer Lab (AID 2284019);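 on AC50: curve fitted for loss of signal so actives reduce spikes per network burst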
# Summary of the method: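 Percent change from baseline in mean spikes per network burst, spikes detected at 8x rms noise. Each compound at 0.03-40 uM in at least three wells of rat cortical cultures, recorded 40 min before and 40 min during exposure.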
# [8] = CCTE_Shafer_MEA_acute_per_network_burst_spike_number_std: CCTE's Neural Acute Assay for Standard Deviation of Number of Spikes in a Network Burst, Shafer Lab (AID 2284020);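 further: fitted for decrease in spike-number SD versus DMSO so actives lower it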
# Summary of the method: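 Endpoint: percent change from 40 min baseline in standard deviation of spikes per network burst, after 40 min compound exposure (0.03-40 uM, 37 C). Cortical rat neurons on MEA at DIV 13 or 15; spikes detected at 8x rms noise, 300-5000 Hz band-pass.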
# [9] = CCTE_Shafer_MEA_acute_per_network_burst_electrodes_number_mean: CCTE's Neural Acute Assay for Mean Number of Electrodes in a Network Burst, Shafer Lab (AID 2284021);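 further: curves fitted for decreases only so hits reduce electrodes per burst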
# Summary of the method: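 Percent change from baseline in average electrode count per network burst, rat cortical cultures on 48-well MEAs; 40-min recordings each side of exposure, DIV 13 or 15; threshold 8x rms noise; DMSO as negative control.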
# [10] = CCTE_Shafer_MEA_acute_network_burst_percentage: CCTE's Neural Acute Assay for Percentage of Network Bursts, Shafer Lab (AID 2284022);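 further: curves fitted for loss so actives lower network burst percentage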;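 on outcome: rat primary cortical neuron networks on multiwell MEA recorded 40 min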
# Summary of the method: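 On DIV 13 or 15, at least three wells of rat cortical neurons per compound are dosed at 0.03-40 uM. Spontaneous firing is detected at 8x rms noise for 40 min before and after dosing at 37 C. The percent change in network-burst spike share is reported.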
# [11] = CCTE_Shafer_MEA_acute_cross_correlation_area: CCTE's Neural Acute Assay for Area of Cross Correlation, Shafer Lab (AID 2284024);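 further: area under pooled inter-electrode spike cross-correlation near zero lag as percent change from own baseline; curves fitted for loss of cross-correlation area so actives lower synchrony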
# Summary of the method: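 Extracellular recordings from cultured rat cortical neurons measure network synchrony as cross-correlation area; each well's post-compound value (0.03-40 uM, 40 min) is compared with its own 40 min baseline to give percent change.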
# [12] = CCTE_Shafer_MEA_acute_cross_correlation_HWHM: CCTE's Neural Acute Assay for Cross Correlation at Half Width at Half Maximum, Shafer Lab (AID 2284026);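 further: percent change per well from pre-dose baseline in spike cross-correlogram half width; hits are a decrease in cross-correlogram half width relative to DMSO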;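 on outcome: spontaneous network firing of rat primary cortical neurons on multiwell microelectrode arrays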
# Summary of the method: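 Percent change in cross-correlogram half width at half maximum, narrower meaning more synchrony, was derived per well from paired 40-min recordings before and during exposure to 0.03-40 uM compound in rat cortical cultures at 37 C.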
# [13] = CCTE_Shafer_MEA_acute_synchrony_index: CCTE's Neural Acute Assay for Synchrony, Shafer Lab (AID 2284027);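 further: network synchrony index of spontaneous spiking in primary rat cortical neurons on MEAs; fitted for loss of signal so actives lower synchrony relative to DMSO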
# Summary of the method: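 The synchrony index is taken as percent change per well between a 40 min baseline and a 40 min recording with compound (0.03–40 uM), at 37C. Rat cortical cultures on multiwell MEAs at DIV 13 or 15, spike threshold 8× rms noise.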
# [14] = CCTE_Deisenroth_AIME_384WELL_CTox_Active: Cytotoxicity Assessment (CTOX) in CCTE's 384-well Estrogen Receptor Transactivation Assay with AIME metabolic competence (metabolism positive), Deisenroth Lab (AID 2284037; active means hit-call score of the fitted dose curve at least 0.9, where 1 is the maximum;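 further: chemicals first conditioned 2 h by alginate-bound induced rat liver S9 before cells; activity means signal loss indicating cell death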)
# Summary of the method: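 Cytotoxicity in VM7Luc4E2 breast cells, 24 hour, measured as protease-substrate fluorescence loss, after 2-hour metabolic conditioning with induced rat hepatic S9 in alginate microspheres. Concentrations 0.002 - 200 uM, 10 points, bidirectional fitting.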
# [15] = CCTE_Deisenroth_AIME_384WELL_CTox_Inactive: Cytotoxicity Assessment (CTOX) in CCTE's 384-well Estrogen Receptor Transactivation Assay without AIME metabolic competence (metabolism negative), Deisenroth Lab (AID 2284039; active means hit-call score of the fitted dose curve at least 0.9, where 1 is the maximum;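 further: cell viability via live-cell protease substrate cleaved to fluorescent probe; cells exposed 24 h to medium preincubated 2 h with alginate-water beads without S9; loss of fluorescence signal means loss of viability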)
# Summary of the method: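 Fluorescent protease-substrate viability readout after 24 h exposure of VM7Luc4E2 cells to conditioned medium. Chemicals (0.002–200 uM) first sat 2 h over alginate-water beads, no S9. Data fitted bidirectionally, loss of signal meaning viability loss.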
# [16] = CCTE_Shafer_MEA_dev_firing_rate_mean: CCTE's Neural Network Formation Assay for Mean Firing Rate, Shafer Lab (AID 2284031);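 on AC50: curve fitted for loss of firing so AC50 reflects decreased mean firing rate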
# Summary of the method: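 Spike frequency (spikes/recording length, averaged over active electrodes) was recorded on days 5, 7, 9 and 12 and collapsed to AUC; rat cortical cultures received compound continuously over 12 days of network development.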
# [17] = CCTE_Shafer_MEA_dev_per_burst_spike_percent: CCTE's Neural Network Formation Assay for Percent of Spikes in a Burst, Shafer Lab (AID 2284032);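 on AC50: fitted as a decrease in burst spike percentage below DMSO baseline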
# Summary of the method: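 Value is trapezoidal AUC over recordings on days 5, 7, 9 and 12 of the well-mean fraction of spikes falling in single-electrode bursts; rat cortical cultures exposed continuously from plating, treatment renewed DIV 5 and 9, fitted downward against DMSO.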
# [18] = target: Estrogen receptor (Homo sapiens) (UniProt P03372); test: CCTE_Deisenroth_AIME_384WELL_LUC_Active: CCTE's 384-well Estrogen Receptor Transactivation Assay with AIME metabolic competence (ERTA luciferase; metabolism positive), Deisenroth Lab (AID 2284030; active means hit-call score of the fitted dose curve at least 0.9, where 1 is the maximum)
# Summary of the method: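 Estrogenic luciferase signal in VM7Luc4E2 cells is measured at 24 hour, after chemicals have been preconditioned 2 hours with PB/BNF-induced rat hepatic S9 in alginate. Gain of signal is fitted relative to 17beta-estradiol, across 0.002 - 200 uM.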
structure (smiles),measurement,setting,value
C=CC#N,outcome,[1],inactive
same,outcome,[2],inactive
CCN1CCC2(CC1)COc1cc3c(cc12)N(C(=O)c1ccc(-c2ccc(-c4nnc(C)o4)cc2C)cc1)CC3,outcome,[3],inactive
same,outcome,[4],inactive
same,outcome,[5],inactive
same,outcome,[6],inactive
same,outcome,[7],inactive
same,AC50,[8],30.1 µM (active)
same,outcome,[9],inactive
same,AC50,[10],24.9 µM (active)
same,outcome,[11],inactive
same,AC50,[12],31.2 µM (active)
same,AC50,[13],17.2 µM (active)
CC(C)(c1ccccc1)c1ccc(O)c(C(C)(C)c2ccccc2)c1,outcome,[3],inactive
same,outcome,[4],inactive
same,AC50,[5],4.19 µM (active)
same,AC50,[6],20 µM (active)
same,outcome,[7],inactive
same,outcome,[8],inactive
same,outcome,[9],inactive
same,AC50,[10],28.6 µM (active)
same,outcome,[11],inactive
same,AC50,[12],9.24 µM (active)
same,AC50,[13],6.29 µM (active)
same,AC50,[14],93.9 µM (active)
same,AC50,[15],64.6 µM (active)
COC(=O)Cc1ccccc1,outcome,[3],inactive
same,outcome,[4],inactive
same,outcome,[5],inactive
same,outcome,[6],inactive
same,outcome,[7],inactive
same,outcome,[8],inactive
same,outcome,[9],inactive
same,outcome,[10],inactive
same,outcome,[11],inactive
same,outcome,[12],inactive
same,outcome,[13],inactive
C=C(C)C(=O)[O][Sn]([CH2]CCC)([CH2]CCC)[CH2]CCC,AC50,[3],3.11 µM (active)
same,outcome,[4],inactive
same,outcome,[5],inactive
same,AC50,[6],20 µM (active)
same,outcome,[7],inactive
same,AC50,[8],0.0933 µM (active)
same,AC50,[9],2.81 µM (active)
same,AC50,[10],0.205 µM (active)
same,AC50,[11],0.0108 µM (active)
same,outcome,[12],inactive
same,AC50,[13],0.116 µM (active)
same,AC50,[16],4.31 nM (active)
same,AC50,[17],38.9 nM (active)
CC(C)(OO)c1ccccc1,outcome,[3],inactive
same,outcome,[4],inactive
same,outcome,[5],inactive
same,outcome,[6],inactive
same,outcome,[7],inactive
same,outcome,[8],inactive
same,outcome,[9],inactive
same,outcome,[10],inactive
same,outcome,[11],inactive
same,outcome,[12],inactive
same,outcome,[13],inactive
CC(=O)OC(c1ccccc1)C(Cl)(Cl)Cl (configuration not stated),outcome,[3],inactive
same,outcome,[4],inactive
same,outcome,[5],inactive
same,outcome,[6],inactive
same,outcome,[7],inactive
same,outcome,[8],inactive
same,outcome,[9],inactive
same,outcome,[10],inactive
same,outcome,[11],inactive
same,AC50,[12],24.9 µM (active)
same,AC50,[13],26.7 µM (active)
CCC(C)(C)c1ccc(O)c(C(C)(C)CC)c1,outcome,[3],inactive
same,AC50,[4],20 µM (active)
same,outcome,[5],inactive
same,AC50,[6],32.6 µM (active)
same,AC50,[7],8.12 µM (active)
same,AC50,[8],6.52 µM (active)
same,AC50,[9],20 µM (active)
same,AC50,[10],36.6 µM (active)
same,outcome,[11],inactive
same,AC50,[12],9.83 µM (active)
same,AC50,[13],20 µM (active)
same,AC50,[14],102 µM (active)
same,AC50,[15],75 µM (active)
Cc1ccc(N)cc1Cl,outcome,[18],inactive
same,outcome,[14],inactive
OCC(O)CCl (configuration not stated),AC50,[18],0.555 µM (active)
same,outcome,[14],inactive
O=C1C(Cl)=C(Cl)C(=O)c2ccccc21,AC50,[14],163 µM (active)
same,AC50,[15],189 µM (active)
O=C1CCCN1,outcome,[18],inactive
same,outcome,[14],inactive
same,outcome,[15],inactive
O=C(Cc1ccccc1)c1ccccc1,AC50,[18],112 µM (active)
same,outcome,[14],inactive
same,outcome,[15],inactive
O=S(=O)(c1ccc(Cl)cc1)c1ccc(Cl)cc1,outcome,[18],inactive
same,outcome,[15],inactive
CC(=O)c1cc(C(C)(C)C)cc2c1CCC2(C)C,outcome,[18],inactive
same,outcome,[14],inactive
same,outcome,[15],inactive
Oc1cccc2cccnc12,outcome,[14],inactive
same,outcome,[15],inactive
NNC(=S)NN,outcome,[18],inactive
same,outcome,[14],inactive
same,outcome,[15],inactive
Cn1sc(Cl)cc1=O,AC50,[16],8690 nM (active)
same,AC50,[17],4020 nM (active)
[O-][Cl+2]([O-])O,outcome,[18],inactive
same,outcome,[15],inactive
CC1(C)CCC(Cc2ccc(Cl)cc2)C1(O)Cn1cncn1 (configuration not stated),AC50,[14],120 µM (active)
same,AC50,[15],119 µM (active)
COP(=O)(OC)O/C(=C\Cl)c1cc(Cl)c(Cl)cc1Cl,outcome,[16],inactive
same,outcome,[17],inactive
same,AC50,[14],100 µM (active)
same,AC50,[15],100 µM (active)
O=C(NCO)NCO,outcome,[18],inactive
same,outcome,[14],inactive
ClC(Cl)=C(Cl)C(Cl)=C(Cl)Cl,outcome,[18],inactive
same,outcome,[14],inactive
same,outcome,[15],inactive
O=C(O)C(F)(F)C(F)(F)C(F)(F)C(F)(F)C(F)(F)C(F)(F)F,outcome,[16],inactive
same,outcome,[17],inactive
same,outcome,[15],inactive
CCOP(=S)(OCC)Oc1nc(Cl)c(Cl)cc1Cl,AC50,[16],13.3 µM (active) and 2.98 µM (active) and 12 µM (active)
same,AC50,[17],23.3 µM (active) and 15 µM (active) and 21.4 µM (active)
NC(=O)O,outcome,[18],inactive
same,outcome,[14],inactive
same,outcome,[15],inactive
CC(=O)C=C(C)C,outcome,[18],inactive
same,outcome,[14],inactive
same,outcome,[15],inactive
C[C@@H]1C[C@@H]([C@H](O)CC2CC(=O)NC(=O)C2)C(=O)[C@@H](C)C1,AC50,[14],28.5 µM (active)
same,outcome,[15],inactive
CNC,outcome,[18],inactive
same,outcome,[14],inactive
same,outcome,[15],inactive
C=C(C)C#N,outcome,[18],inactive
same,outcome,[14],inactive
COc1ccc(C=O)cc1,outcome,[18],inactive
same,outcome,[14],inactive
same,outcome,[15],inactive
CCCCCCCCSC(=O)Oc1cc(Cl)nnc1-c1ccccc1,outcome,[18],inactive
same,outcome,[14],inactive
same,outcome,[15],inactive
c1cc[c]([Hg][c]2ccccc2)cc1,outcome,[15],inactive
